The values below come from PubChem BioAssay.

Unmarked numbers belong to inactive results. For some of these results: Results with a measured potency or affinity are listed apart. Activity calls are given as the source filed them. Unless noted, the rule behind the calls is not given here.

Assay [1] is described as follows: antimalarial activity against Dd2 strain (AID 2302;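 active = growth inhibition above 50% at the single 2 µM test dose, taken to imply half-maximal potency below 2 µM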;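 note: 0% = DMSO untreated growth and 100% = chloroquine plus artemisinin killed control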). The note with it: P. falciparum Dd2 in RBCs, LDH growth readout, 72 h; at 2 µM; stronger effect = higher value.
The nature of assay [2]: human hepatoma cell viability loss – ATP luminescence, cytotoxicity control for P. falciparum antimalarial project, primary screen (AID 2303;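 active = inhibition above 50%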;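 note: 0% = DMSO wells and 100% = digitonin-killed cells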). The note with it: HepG2 viability, 24-48 h, at 10 µM, stronger effect = higher value.
The target in assay [3] is L-lactate dehydrogenase (Plasmodium falciparum (isolate CDC / Honduras)) (UniProt Q27743). The experiment in a line: PfLDH activity inhibition – cell lysate, 3D7 strain, counter-screen for P. falciparum growth inhibition project (AID 2304).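 Note: 0% = vehicle and 100% = reference inhibitor.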 The following applies: P. falciparum 3D7 crude extract, LDH APAD/NBT absorbance; at 2 µM; stronger effect = higher value.
Chain of L-lactate dehydrogenase (Plasmodium falciparum (isolate CDC / Honduras)) (Q27743 whole entry, looked up): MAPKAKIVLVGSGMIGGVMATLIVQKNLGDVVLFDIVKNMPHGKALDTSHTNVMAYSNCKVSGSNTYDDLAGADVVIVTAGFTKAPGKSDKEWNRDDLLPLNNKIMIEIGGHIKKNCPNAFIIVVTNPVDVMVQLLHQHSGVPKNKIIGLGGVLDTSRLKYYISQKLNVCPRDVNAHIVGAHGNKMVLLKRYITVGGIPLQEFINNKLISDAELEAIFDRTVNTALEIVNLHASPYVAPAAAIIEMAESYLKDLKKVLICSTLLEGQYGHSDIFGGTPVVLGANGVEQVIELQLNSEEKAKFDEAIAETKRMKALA
A short description of assay [4]: inhibition of 3D7 malaria parasite growth – strain 3D7 (AID 2306).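 Note: 0% = DMSO wells and 100% = chloroquine plus artemisinin control wells.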 The note with it: P. falciparum 3D7 erythrocytic growth, LDH absorbance, 72 h; at 2 µM; stronger effect = higher value.
Assay [5] addresses Calcium-dependent protein kinase 1 (Plasmodium falciparum (isolate 3D7)) (UniProt P62344). The experiment in a line: PfCDPK1 kinase inhibitors, biochemical, TCAMS library (AID 1159585; cut-off not given, nearly all actives have IC50 up to about 0.98 µM;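 note: inhibitors leave more ATP so luminescence rises with inhibition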). The note with it: recombinant PfCDPK1, Kinase-Glo ATP depletion luminescence.
In assay [6] the target is Plasmodium falciparum protein kinase 6 (PK6, PF3D7_1337100) (UniProt Q8IDW1). The experiment in a line: PfPK6 kinase inhibitors, biochemical, TCAMS library (AID 1159586). The following applies: recombinant PfPK6, Kinase-Glo ATP depletion luminescence.
Chain of Plasmodium falciparum protein kinase 6 (PK6, PF3D7_1337100) (Q8IDW1 1-305): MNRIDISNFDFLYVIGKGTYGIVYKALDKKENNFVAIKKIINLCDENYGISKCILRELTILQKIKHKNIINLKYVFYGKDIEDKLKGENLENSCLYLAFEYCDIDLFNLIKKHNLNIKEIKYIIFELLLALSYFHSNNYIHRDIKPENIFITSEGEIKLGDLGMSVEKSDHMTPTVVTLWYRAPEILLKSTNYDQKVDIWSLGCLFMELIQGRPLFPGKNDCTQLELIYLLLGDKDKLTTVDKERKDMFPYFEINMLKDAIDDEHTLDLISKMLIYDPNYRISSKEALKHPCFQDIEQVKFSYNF
Assay [7] has as its target Protein kinase 7 (PK7), Plasmodium falciparum 3D7 (PF3D7_0213400) (UniProt Q7YTF7). The experiment in a line: inhibition of Plasmodium PK7 catalytic activity – biochemical, TCAMS antimalarial set, Kinase-Glo luminescence (AID 1159587). The note with it: recombinant PfPK7, Kinase-Glo ATP depletion luminescence.
The target of assay [8] is Calcium-dependent protein kinase 4 (Plasmodium falciparum (isolate 3D7)) (UniProt Q8IBS5). The experiment in a line: PfCDPK4 kinase inhibitors, biochemical, TCAMS library (AID 1159588; cut-off not given, nearly all actives have IC50 up to about 0.91 µM). The following applies: recombinant PfCDPK4, Kinase-Glo ATP depletion luminescence.
Chain of Calcium-dependent protein kinase 4 (Plasmodium falciparum (isolate 3D7)) (Q8IBS5 whole entry, looked up): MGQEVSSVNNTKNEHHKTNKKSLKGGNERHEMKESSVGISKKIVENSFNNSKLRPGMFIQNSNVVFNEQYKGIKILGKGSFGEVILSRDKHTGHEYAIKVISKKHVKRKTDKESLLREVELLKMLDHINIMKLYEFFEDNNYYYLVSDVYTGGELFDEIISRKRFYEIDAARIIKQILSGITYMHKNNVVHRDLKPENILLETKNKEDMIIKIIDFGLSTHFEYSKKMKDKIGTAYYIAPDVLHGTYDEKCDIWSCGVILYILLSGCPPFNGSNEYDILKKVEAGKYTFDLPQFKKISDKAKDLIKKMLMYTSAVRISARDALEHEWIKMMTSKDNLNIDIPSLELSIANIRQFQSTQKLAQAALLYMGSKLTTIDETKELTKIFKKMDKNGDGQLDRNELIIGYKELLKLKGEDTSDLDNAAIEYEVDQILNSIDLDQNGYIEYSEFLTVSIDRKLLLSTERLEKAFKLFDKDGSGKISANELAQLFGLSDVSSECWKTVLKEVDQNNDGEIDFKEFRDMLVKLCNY

Chain of Calcium-dependent protein kinase 1 (Plasmodium falciparum (isolate 3D7)) (P62344 whole entry, looked up): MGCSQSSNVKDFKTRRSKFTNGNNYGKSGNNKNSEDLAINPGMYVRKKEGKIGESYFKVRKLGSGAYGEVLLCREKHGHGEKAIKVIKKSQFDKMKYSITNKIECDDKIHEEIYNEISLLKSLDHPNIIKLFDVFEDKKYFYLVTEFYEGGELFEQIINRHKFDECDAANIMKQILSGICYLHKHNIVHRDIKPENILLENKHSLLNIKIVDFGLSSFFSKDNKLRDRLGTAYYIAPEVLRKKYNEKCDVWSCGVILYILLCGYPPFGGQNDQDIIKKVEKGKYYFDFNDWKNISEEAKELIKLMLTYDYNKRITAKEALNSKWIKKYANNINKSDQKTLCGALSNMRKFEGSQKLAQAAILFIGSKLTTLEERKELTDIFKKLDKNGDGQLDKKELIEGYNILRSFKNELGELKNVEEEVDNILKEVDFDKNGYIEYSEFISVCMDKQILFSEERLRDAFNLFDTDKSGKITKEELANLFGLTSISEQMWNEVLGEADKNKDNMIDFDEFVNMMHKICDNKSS
Chain of Protein kinase 7 (PK7), Plasmodium falciparum 3D7 (PF3D7_0213400) (Q7YTF7 1-343): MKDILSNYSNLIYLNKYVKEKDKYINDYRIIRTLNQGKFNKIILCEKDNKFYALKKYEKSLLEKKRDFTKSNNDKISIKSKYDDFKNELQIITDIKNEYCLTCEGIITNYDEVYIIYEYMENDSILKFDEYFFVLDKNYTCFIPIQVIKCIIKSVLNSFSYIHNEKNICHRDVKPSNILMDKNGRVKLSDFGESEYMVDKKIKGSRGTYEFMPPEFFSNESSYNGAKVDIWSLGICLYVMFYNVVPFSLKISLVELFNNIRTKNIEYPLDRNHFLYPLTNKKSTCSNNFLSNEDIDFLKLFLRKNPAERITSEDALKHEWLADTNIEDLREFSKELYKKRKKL

With `Oc1ccc(Cc2ccccc2)cc1CNC1CCCCC1`, the values for the growth inhibition in assay [1] and in assay [4] were 98% (active) and 96% (active), respectively. The inhibition was 30% in assay [2] and -1% in assay [3]. Besides, the outcome in assay [5], in assay [6], in assay [7] and in assay [8] was inactive.
In the case of `COc1ccc2nccc(N3CCC(CCNCc4ccc5c(n4)NC(=O)CS5)CC3)c2n1`, the growth inhibition was 75% (active) in assay [1] and 102% (active) in assay [4]. Besides, the inhibition in assay [2] was 32%; in assay [3], -1%. Further, the result in assay [5], in assay [6], in assay [7] and in assay [8] was inactive.
As for `CC(C)(C)OC(=O)N[C@@H](Cc1ccccc1)C(=O)Nc1cccc(-c2cccc(NC(=O)[C@H](Cc3ccccc3)NC(=O)OC(C)(C)C)c2)c1`, the values for the growth inhibition in assay [1] and in assay [4] were 97% (active) and 106% (active), respectively. The inhibition in assay [2] is 10%; in assay [3], 6%. Also, the result in assay [5], in assay [6], in assay [7] and in assay [8] was inactive.
As for `FC(F)(F)c1ccc(NC(=S)N2CCC(CCN3CCC(c4c[nH]c5ccccc45)CC3)CC2)cc1`, the growth inhibition in assay [1] was 37%; in assay [4] it was 98% (active). For the same molecule, the inhibition in assay [2] was 44%; in assay [3], 0%. For the same molecule, the outcome in assay [5], in assay [6], in assay [7] and in assay [8] was inactive.
Turning to `CN1CCCN(Cc2cccc(-c3cccc(NC(=O)c4cccc(C#N)c4)c3)c2)CC1`, the growth inhibition was 33% in assay [1] and 95% (active) in assay [4]. In addition, the figures for the inhibition in assay [2] and in assay [3] were 18% and 2%, respectively. The result in assay [5], in assay [6], in assay [7] and in assay [8] was inactive.
With `COc1cc(N)c(Cl)cc1C(=O)NC1CCC(NCC2CCCCC2)CC1` (stereo not given), the growth inhibition was 85% (active) in assay [1] and 90% (active) in assay [4]. Besides, the inhibition in assay [2] was 18%; in assay [3], 0%. Further, the result in assay [5], in assay [6], in assay [7] and in assay [8] was inactive.
With `COCCOC(=O)C(=O)c1c(-c2ccccc2)c(-c2ccc(OC)c(OC)c2)c2c3cc(OC)c(OC)cc3ccn12`, the growth inhibition was 100% (active) in assay [1] and 101% (active) in assay [4]. Also, the inhibition in assay [2] was 4%; in assay [3] it was -2%. Further, the outcome in assay [5], in assay [6], in assay [7] and in assay [8] was inactive.
`CCc1c(CCNCCCCCCNCCc2ccccc2)ccc(OC)c1OC`: the growth inhibition is 3% in assay [1] and 102% (active) in assay [4]. Moreover, the inhibition in assay [2] is 33%; in assay [3] it was -2%. For the same molecule, the outcome in assay [5], in assay [6], in assay [7] and in assay [8] was inactive.
In the case of `COc1ccccc1CCNC(=O)c1cc(Br)cc(N2CCN(c3ccncc3)CC2)c1`, the figures for the growth inhibition in assay [1] and in assay [4] were 32% and 84% (active), respectively. Further, the inhibition in assay [2] was 38%; in assay [3], 4%. In addition, the result in assay [5], in assay [6], in assay [7] and in assay [8] was inactive.
Regarding `N=c1n(CCN2CCCC2)c2ccccc2n1CC(O)c1ccc(Cl)c(Cl)c1` (stereo not given), the growth inhibition in assay [1] is 6%; in assay [4] it was 100% (active). Besides, the inhibition is 36% in assay [2] and 5% in assay [3]. Besides, the result in assay [5], in assay [6], in assay [7] and in assay [8] was inactive.
For the molecule `COc1ccc2ccccc2c1CCCCN1CCN(CC(c2ccc(F)cc2)N2CCN(C(C)C)CC2)CC1` (stereo not given), the growth inhibition was 83% (active) in assay [1] and 100% (active) in assay [4]. Moreover, the inhibition in assay [2] was 92% (active); in assay [3], 2%. For the same molecule, the result in assay [5], in assay [6], in assay [7] and in assay [8] was inactive.
As for `COc1cc2nc(Nc3ccc4c(cnn4Cc4ccccc4)c3)nc(Nc3ccc4c(cnn4Cc4ccccc4)c3)c2cc1OC`, the results for the growth inhibition in assay [1] and in assay [4] were 100% (active) and 99% (active), respectively. The inhibition is 4% in assay [2] and 7% in assay [3]. The outcome in assay [5], in assay [6], in assay [7] and in assay [8] was inactive.
For the molecule `Cc1ccc([C@@H]2CC(=O)CC(c3ccccn3)[C@H]2[N+](=O)[O-])cc1` (stereo not given in full), the growth inhibition in assay [1] is 2%; in assay [4], 97% (active). Also, the inhibition in assay [2] was 5%; in assay [3] it was -1%. The result in assay [5], in assay [6], in assay [7] and in assay [8] was inactive.
Consider `O=C(Nc1ccc(Cl)cc1)N[C@H]1CCN(CCCCCNC(=O)[C@@H]2C[C@H]2c2ccc(Cl)c(Cl)c2)C1`, for which the growth inhibition was 1% in assay [1] and 96% (active) in assay [4]. Moreover, the figures for the inhibition in assay [2] and in assay [3] were 24% and 1%, respectively. For the same molecule, the result in assay [5], in assay [6], in assay [7] and in assay [8] was inactive.
`CC(C)(C)c1ccc(CNC(=O)c2cc(CNC3CCC(N)CC3)ccc2O)cc1` (stereo not given): the growth inhibition in assay [1] was 1%; in assay [4], 94% (active). The inhibition is 1% in assay [2] and 0% in assay [3]. The result in assay [5], in assay [6], in assay [7] and in assay [8] was inactive.
Consider `O=C(Nc1ccc(Cl)cc1)c1cc(Cl)ccc1NC(=O)C1CCc2ccccc2O1` (stereo not given), for which the growth inhibition is 63% (active) in assay [1] and 98% (active) in assay [4]. The inhibition was 1% in assay [2] and -1% in assay [3]. For the same molecule, the result in assay [5], in assay [6], in assay [7] and in assay [8] was inactive.
On to `Cc1nc(-c2nc(NCCc3ccncc3)ncc2-c2ccsc2)sc1C`, for which the growth inhibition was 87% (active) in assay [1] and 92% (active) in assay [4]. The inhibition in assay [2] was 10%; in assay [3], -1%. Further, the outcome in assay [5], in assay [6], in assay [7] and in assay [8] was inactive.
For the molecule `CCc1cc(Br)c(CNCCCNc2cc(=O)c3ccccc3[nH]2)s1`, the growth inhibition in assay [1] is 45%; in assay [4], 90% (active). The inhibition in assay [2] was 6%; in assay [3], -10%. The outcome in assay [5], in assay [6], in assay [7] and in assay [8] was inactive.
Take `Cc1cc(N[C@@H](Cc2ccccc2)C(=O)NCCc2ccccc2)nc(NCC2CCCCC2)n1`: the growth inhibition was 95% (active) in assay [1] and 101% (active) in assay [4]. Moreover, the inhibition in assay [2] is 24%; in assay [3], -2%. In addition, the result in assay [5], in assay [6], in assay [7] and in assay [8] was inactive.
`CC(C)Sc1nc2c(c(=O)n1CCc1ccccc1)C1(CCCCC1)Cc1ccccc1-2`: the growth inhibition in assay [1] is 5%; in assay [4], 92% (active). Also, the inhibition in assay [2] is 8%; in assay [3] it was 1%. The result in assay [5], in assay [6], in assay [7] and in assay [8] was inactive.
